Results filed as inconclusive are left out. Active and inactive are the calls of the source. Calls follow the shape of the dose curve; as a rule, active = well fitted curve in the direction sought with a large enough effect; inconclusive = small, poorly fitted or top-dose-only effect, or another doubt; inactive = no such curve, though single readings can be large; an effect the other way counts as inactive or inconclusive.
What was measured:
[1] = target: Calcium and integrin-binding protein 1 (Homo sapiens) (UniProt Q99828); test: Primary qHTS for Identification of Calcium Integrin Binding Protein 1 (CIB1) Competitor (AID 1508620);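 also: GST tagged CIB1 binding a fluorescein labelled alphaIIb integrin peptide tracer; top concentration of the series differs between compounds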
How it was run: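 Fluorescence polarization competition: CIB1-GST (1 uM final) preincubated with compound 15 min at room temperature, then FITC-labeled alphaIIb peptide (100 nM final) added for another 15 min. Polarization read at Ex 480/Em 540.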

[2] = Primary qHTS for inhibitors of nuclear receptor binding SET domain protein 2 (NSD2) in an isogenic RCH-ACV NSD2 p.E1099K mutant (9B) (AID 1645876); also: nearly all actives have a fitted effect of over 70% in size
[3] = Primary qHTS for inhibitors of nuclear receptor binding SET domain protein 2 (NSD2) in an RCH-ACV wild type WT cells (2C) (AID 1645877); also: nearly all actives have a fitted effect of over 70% in size
% is scaled to controls: 0 for no effect and ±100 for the full control effect.

Chain of Calcium and integrin-binding protein 1 (Homo sapiens) (Q99828 whole entry, looked up): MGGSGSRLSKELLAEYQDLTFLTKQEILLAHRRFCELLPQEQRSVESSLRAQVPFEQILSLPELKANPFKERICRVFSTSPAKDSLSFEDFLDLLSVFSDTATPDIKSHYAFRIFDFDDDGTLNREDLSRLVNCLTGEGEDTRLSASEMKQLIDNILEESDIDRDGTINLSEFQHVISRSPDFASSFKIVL

C=C1CCC2(C(=O)OC3OC(CO)C(O)C(O)C3O)CCC3(C)C(=CCC4C5(C)CCC(OC6OC(CO)C(OC7OC(C)C(O)C(O)C7O)C(OC7OCC(O)C(O)C7O)C6O)C(C)(C)C5CCC43C)C2C1 (stereo unspecified)
inactive: Potency [1] | outcome [2] inactive [at 9.23 µM] | activity change, negative = cell killing [3] -3.7% [at 9.23 µM]

CC1(C)[C@@H]2CC=C(CO[C@@H]3O[C@H](CO[C@@H]4OC[C@H](O)[C@H](O)[C@H]4O)[C@@H](O)[C@H](O)[C@H]3O)[C@H]1C2
inactive: Potency [1] | Potency [2] | Potency [3]

C[C@@H]1CC2OC(=O)C3=C2C(CCC3O)[C@@]12C[C@@H](c1ccoc1)OC2=O (stereo partly specified)
inactive: Potency [1] | Potency [2] | Potency [3]

CC(C)=CCc1cc(O[C@@H]2O[C@H](CO[C@@H]3OC[C@](O)(CO)[C@H]3O)[C@@H](O)[C@H](O)[C@H]2O)ccc1O
inactive: Potency [1] | Potency [2] | Potency [3]

C=C1CCC2C(C)(C)CCC[C@]2(C)[C@H]1CC/C(C)=C/C(=O)O (stereo partly specified)
inactive: Potency [1] | Potency [2] | Potency [3]

O=C(/C=C/c1ccccc1)O[C@@H]1[C@@H](CO)O[C@@](CO)(O[C@H]2O[C@H](CO)[C@@H](O)[C@H](O)[C@H]2O)[C@H]1O
inactive: Potency [1] | Potency [2] | Potency [3]

C/C=C(\C)C(=O)OC[C@H]1O[C@@H](O[C@H]2[C@@H](O[C@H]3O[C@H](CO)[C@@H](O)[C@H](O)[C@H]3O[C@@H]3O[C@H](CO)[C@@H](O)[C@H](O)[C@H]3O)O[C@H](COC(=O)/C(C)=C/C)[C@@H](O)[C@@H]2O)[C@H](O)[C@@H](O)[C@@H]1O
inactive: Potency [1] | activity change, negative = viability loss [2] -10.2% [at 9.23 µM] | activity change, negative = cell killing [3] -10.7% [at 9.23 µM]
